Screening results deposited in PubChem BioAssay by National Center for Advancing Translational Sciences (NCATS).
DRD3 antagonist = blocks the human D3 dopamine receptor. AID 652054. 360,000 compounds, 2.5% hits. max response, negative = inhibition, %. D3R cells, DiscoveRx beta-arrestin luminescence, antagonist mode; stronger effect = lower value; in the data active means max response below about -50%; inconclusive means no clear call, values can overlap the other calls; further: on the % scale 0 is the no-effect control and ±100 the full control effect
Target sequence (P35462 whole entry, looked up): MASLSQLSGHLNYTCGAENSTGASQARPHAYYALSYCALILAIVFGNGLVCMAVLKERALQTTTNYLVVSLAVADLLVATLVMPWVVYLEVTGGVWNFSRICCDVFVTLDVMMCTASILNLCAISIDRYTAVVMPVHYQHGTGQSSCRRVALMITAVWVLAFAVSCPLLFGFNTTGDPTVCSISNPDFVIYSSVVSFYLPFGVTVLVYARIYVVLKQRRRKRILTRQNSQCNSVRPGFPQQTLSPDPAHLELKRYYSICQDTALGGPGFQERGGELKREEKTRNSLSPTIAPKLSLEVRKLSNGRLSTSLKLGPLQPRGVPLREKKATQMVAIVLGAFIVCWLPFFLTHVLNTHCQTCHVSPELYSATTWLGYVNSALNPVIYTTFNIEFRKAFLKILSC
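Cells expressing the human receptor were seeded at 1500 cells/well, incubated overnight at 37 degrees C in 5% CO2, then exposed to library compounds with dopamine controls for 90 minutes at 37 degrees C before luminescent detection.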
D1 antagonist = blocks dopamine activation of the human D1 receptor; activity change, negative = inhibition, % at 10 µM; 360,000 compounds, 3.2% hits; P21728; HEK293 TREx D1 cells, calcium flux, dopamine EC80; stronger effect = lower value; in the data active means activity change below about -30%; further: on the % scale 0 is the no-effect control and ±100 the full control effect
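Cells carrying a force-coupled, tetracycline-inducible human D1 receptor report calcium flux. Each well gets a 10 s baseline, compound with 180 s monitoring, then an EC80 dopamine stimulus with a second 180 s kinetic read.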
D1 PAM = enhances dopamine response at the human D1 receptor; 360,000 compounds, 0.036% hits; potentiation, % at 10 µM; HEK293 TREx D1 cells, calcium flux, dopamine EC20 potentiation; AID 504651; P21728; in the data active means potentiation above about 30%; further: 0% is about no effect
D3 ag = activates the human D3 dopamine receptor | P35462 | D3R DiscoveRx beta-arrestin cells, luminescence, 90 min | max activation, % | 410,000 compounds, 0.58% hits | AID 652048; in the data active means max activation above about 30%; further: 0% is about no effect
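Agonist mode: compounds and dopamine controls were applied to plated cells for 90 min at 37 degrees C after an overnight attachment at 1500 cells/well. Luminescent read-out followed 30 - 60 minutes at room temperature with DiscoveRx detection reagent.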
D1 agonist = agonists of human D1 dopamine receptor; activation, % at 2 µM; HEK293 T-REx D1 cells, calcium flux, agonist mode; 360,000 compounds, 1% hits; in the data active means activation above about 30%; further: 0% is about no effect
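Tetracycline-induced HEK293 TREx D1 cells, force-coupled to calcium signalling, were dye-loaded with a no-wash calcium kit. Compound was pin-added after a 10 s baseline. Fluorescence was read kinetically at 1 cycle/s for 180 s, with calcium rises flagged as agonism.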
* marks the source's active call; other numbers are inactive results; ? = inconclusive; · = no result given. Only some compounds are listed: those with a hit (about 6.1% of all), similar ones and a draw of the others.

SMILES	DRD3 antagonist	D1 antagonist	D1 PAM	D3 ag	D1 agonist
Cc1cc(F)ccc1NC(=O)CCn1nc(C)c(S(=O)(=O)N2CCCCC2)c1C	·	-8.5	0.5	9.2	-1.1
CC(=O)NCCNC(=O)C1(C)Cc2c(-c3ccccc3)ccnc2O1 (centres undefined)	0.0	·	·	-3.2	·
Cc1cc(OCC(=O)Nc2cccnc2)c2c(C)c(C)c(=O)oc2c1	4.2	-36.6*	-19.8	2.6	2.5
COc1ccc(S(=O)(=O)NCC2CCCN(Cc3ccc(OC)cc3F)C2)cc1 (centres undefined)	4.1	-7.6	-2.9	-14.0	3.7
O=C(NCCC(=O)N1CCN(c2ccccc2O)CC1)c1ccc(Cl)cc1	-5.2	2.6	-5.0	7.9	2.6
C=CCN(CC=C)C(=O)C1c2ccccc2Oc2ccccc21	-2.2	·	·	-6.1	·
CC(=O)c1cccc(OCc2cc(C(=O)N(C)Cc3nccs3)no2)c1	1.5	·	·	-2.8	·
O=C(Nc1ccc(N2C(=O)CCC2=O)cc1Cl)c1cccs1	15.8	2.3	5.3	-0.7	1.2
CCc1ccc(-c2[nH]c3c(c2-c2sc(C)c(C(=O)OC)c2O)c(=O)[nH]c(=O)n3C)cc1	·	-10.9	-0.8	7.5	6.9
Cc1ccc(-c2csc(NCCc3nc4cc(Cl)c(Cl)cc4n3CCCO)n2)cc1	5.3	·	·	69.8*	·
CCN(CC)CCNc1ccc(CO)c2oc3cc(Cl)ccc3c(=O)c12	-55.6*	·	·	-5.2	·
OCCN1CCN(CCOc2cccc(Cl)c2)CC1	?	-13.2	-3.8	39.9*	3.8
N#Cc1c(NC(=O)c2ccccc2)sc2c1CCCCC2	0.0	10.7	-0.9	-4.8	-1.1
CC1CN(CCOc2ccc(Cl)c(Cl)c2)CC(C)O1 (centres undefined)	?	-0.3	-0.7	-19.0	7.3
CCOC(=O)C(c1ccccc1)C(Nc1cc(C(F)(F)F)cc(C(F)(F)F)c1)c1ccccn1 (centres undefined)	-16.8	-10.6	-2.0	37.8*	2.1
O=C(NC(c1ccc(F)cc1)c1ccc2ccccc2n1)C1CCN(Cc2ccc(Oc3ccccc3)cc2)CC1 (centres undefined)	-89.2*	·	·	-24.6	·
COc1ccc(NC(=O)CN(c2ccc(OC)cc2)S(=O)(=O)c2ccc(OC)c(OC)c2)cc1	7.6	21.6	-1.9	8.7	7.0
CC(C)CCN1CCN(Cc2cccn2-c2cccnc2)CC1CCO (centres undefined)	-12.4	34.0	-0.8	-9.2	30.4*
Cc1nc2ccccc2n1CC(O)COC1CCCCC1 (centres undefined)	-28.3	-71.8*	-10.8	-0.3	5.4
Cc1cc2c(c(=O)n1Cc1cccnc1)C(Cc1ccccc1)C(C#N)=C(N)O2 (centres undefined)	-10.7	-10.7	-3.0	-2.3	-0.1
CN1CCN(C(c2ccc(Cl)cc2)c2cc(Cl)c3cccnc3c2O)CC1 (centres undefined)	-98.5*	7.3	4.5	-22.3	5.4
COc1ccc(C2C(C(=O)N3CCN(c4ccccc4)CC3)c3ccccc3C(=O)N2C)cc1 (centres undefined)	6.0	-40.9*	-7.0	-4.1	-2.2
CCN(Cc1ccncc1)C(=O)c1cc(COc2ccc(C)c(C)c2)on1	15.7	-22.6	-12.2	6.4	14.5
CCCC1(c2ccccc2)NC(=O)N(CC(=O)Nc2cc(S(=O)(=O)N3CCOCC3)ccc2Cl)C1=O (centres undefined)	15.6	-30.1*	-5.5	3.2	7.1
Cn1c(SCC(=O)Nc2ccccc2F)nc2c([nH]c3ccccc32)c1=O	·	2.7	-3.1	2.3	0.4
SMILES	DRD3 antagonist	D1 antagonist	D1 PAM	D3 ag	D1 agonist
CCC(=O)N1CCc2cc(Br)cc(S(=O)(=O)N3CCCC(C(=O)NCc4cccc(OC)c4)C3)c21 (centres undefined)	·	-30.7*	-1.1	-13.5	2.6
O=C(CSCc1ccc(F)cc1)N1CCc2c([nH]c3ccccc23)C1c1ccc(Cl)cc1 (centres undefined)	·	-30.8*	-0.9	-10.0	2.5
COc1cccc(/C=C2/CCC(CN(C)C)C2=O)c1 (centres undefined)	-69.1*	·	·	-22.6	·
COc1ccc(C(C(=O)NC2CCCC2)N(Cc2ccco2)C(=O)c2snc(C(N)=O)c2N)cc1OC (centres undefined)	17.8	-33.1*	-4.0	3.6	4.2
O=C(Cn1c(=O)oc2cc(S(=O)(=O)N3CCCC3)ccc21)NCc1ccc(Cl)cc1	·	0.4	-2.6	-15.9	12.3
COc1ccc(OC)c(NC(=O)C2CCN(S(=O)(=O)c3c(C)noc3/C=C/c3ccc(C)cc3)CC2)c1	·	-1.5	0.1	-12.2	7.9
COc1ccccc1CNC(=O)c1cc(C)nc2ccccc12	1.1	-31.2*	-3.2	23.1	0.9
c1ccc(N2CCN(CC3CCCCC3)CC2)cc1	-75.3*	-17.8	-7.8	7.9	15.6
Cc1ccc(Cn2c(C(=O)NCCCN3CCOCC3)cc3sccc32)cc1	-50.8*	-14.9	-6.8	-55.1	1.8
CCCCC#Cc1ccc2c(c1)COc1c3ccccc3nn1-2	77.5	14.4	1.1	31.5*	5.7
CCOC(=O)Cc1csc(NC(=O)CSc2nnc(C3CC3)n2C)n1	-50.4*	4.9	-0.2	1.4	0.6
O=c1c2ccccc2n2c(-c3ccc(Cl)cc3)nnc2n1CCc1ccccc1	·	3.1	-1.7	-7.6	3.5
COc1ccc(OC)c(NC(=O)NNC(=O)COc2ccc([N+](=O)[O-])cc2)c1	-16.2	-49.1*	-4.7	-17.2	-0.1
CC1(C)SCC(C(=O)O)NC1=O (centres undefined)	-8.1	-33.5*	4.6	-1.5	2.1
S=C(Nc1ccc2c(c1)OCO2)NC1CCN(Cc2ccccc2)CC1	-65.3*	-37.7*	-12.2	-59.2	9.2
CCn1c(C(=O)N2CCC(C(=O)NCCCOC)CC2)cc2sccc21	·	9.2	-4.2	-3.8	0.3
O=C(CSc1ccsc1[N+](=O)[O-])N1CCN(c2ccc(Cl)cc2)CC1	-9.4	4.1	3.5	0.3	3.3
CC(C)CCN1CCC(CN2C(=O)C(=O)NC[C@@H]2Cc2ccccc2)CC1	8.9	·	·	-5.5	·
Clc1ccc(OCCSCc2nc3ccccc3[nH]2)cc1	-5.7	-49.1*	-3.8	2.1	21.4
Cc1cccc(C)c1NC(=O)C1(C)CSCC(=O)N1C1CCN(Cc2ccccc2)CC1 (centres undefined)	0.1	·	·	4.6	·
N#Cc1nc(Cc2cccc3ccccc23)oc1NCCCn1ccnc1	?	7.4	-5.9	-5.2	9.0
CC(C)(Cc1ccccc1)NC(=O)C(=O)c1cn(CC(=O)N2CCOCC2)c2ccccc12	-69.5*	9.4	-0.5	-9.5	2.6
O=C(CN(C(=O)CCC(=O)Nc1ccccn1)c1ccc(F)cc1)NCc1ccc(F)cc1	-93.7*	-1.0	-3.1	-4.5	-0.5
CCOC1=C2[C@H](c3ccccc3)N(S(=O)(=O)c3ccc(C)cc3)C(C(C)(C)C)[C@H]2C(C#N)(C#N)C(C#N)(C#N)C1 (some centres undefined)	9.6	·	·	6.1	·
CCCCN(C)S(=O)(=O)c1ccc(C(=O)Nc2ccc(-c3nc4ccc(C)cc4s3)cc2)cc1	·	21.5	-3.7	-23.2	0.1
